# Results from article PMC5540273 (PLoS ONE, 2017).
# Assays:
# Settings in all cases: concentration: 1 μM, replicates: in singlicate; n = 1
# EIF2AK1 = test system: EIF2AK1
# EPHA1 = test system: EPHA1
# EPHA2 = test system: EPHA2
# EPHA3 = test system: EPHA3
# EPHA4 = test system: EPHA4
# EPHA5 = test system: EPHA5
# EPHA6 = test system: EPHA6
# EPHA7 = test system: EPHA7
# EPHA8 = test system: EPHA8
# EPHB1 = test system: EPHB1
# EPHB2 = test system: EPHB2
# EPHB3 = test system: EPHB3
# EPHB4 = test system: EPHB4
# EPHB6 = test system: EPHB6
# ERBB2 = test system: ERBB2
# ERBB3 = test system: ERBB3
# ERBB4 = test system: ERBB4
# ERK1 = test system: T1, ERK1
# T1 construct: gene MAPK3
# ERK2 = test system: T2, ERK2
# T2 construct: gene MAPK1
# ERK3 = test system: T3, ERK3
# T3 construct: gene MAPK6
# 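Also: KINOMEscan kinase panel screen.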
SMILES,%Inh (EIF2AK1),%Inh (EPHA1),%Inh (EPHA2),%Inh (EPHA3),%Inh (EPHA4),%Inh (EPHA5),%Inh (EPHA6),%Inh (EPHA7),%Inh (EPHA8),%Inh (EPHB1),%Inh (EPHB2),%Inh (EPHB3),%Inh (EPHB4),%Inh (EPHB6),%Inh (ERBB2),%Inh (ERBB3),%Inh (ERBB4),%Inh (ERK1),%Inh (ERK2),%Inh (ERK3)
Cc1ccc(O)cc1Nc1cc(C(F)(F)F)nc2ccc(-c3ccncc3)cc12 [GW630823],0%,6%,17%,0%,5%,3%,5%,88%,68%,12%,3%,0%,18%,9%,0%,0%,0%,2%,5%,9%
CS(=O)(=O)CCNCc1ccc(-c2ccc3ncnc(Nc4ccc(OCc5ccccc5)c(Cl)c4)c3c2)o1.Cl [GW574783],0%,3%,1%,0%,13%,0%,15%,0%,8%,3%,0%,18%,8%,28%,100%,69%,90.8%,4%,0%,0%
Cl.Fc1ccccc1COc1ccc(Nc2ncnc3ccc(-c4nnc(C(F)(F)F)o4)cc23)cc1Cl [GW424170],0%,19%,0%,0%,3%,0%,0%,3%,0%,19%,0%,2%,0%,0%,96.7%,0%,70%,0%,0%,7%
Fc1ccc(-c2ncn(CCCNCc3ccccc3)c2-c2ccncc2)cc1,0%,4%,10%,0%,6%,7%,23%,0%,19%,15%,14%,19%,17%,36%,10%,23%,0%,5%,14%,0%
CCCc1ccc(S(=O)(=O)NC2CCN(c3ccnc(Nc4ccc(OC)cc4)n3)C2)cc1 (stereo not drawn) [GSK1379737],0%,15%,0%,0%,0%,0%,12%,0%,7%,0%,10%,5%,7%,31%,36%,0%,24%,0%,0%,79%
CN1c2ccc(-c3ccc(C(=O)NCCO)cc3)cc2-c2[nH]ncc2S1(=O)=O,0%,11%,27%,14%,14%,19%,22%,3%,0%,7%,20%,18%,23%,54%,8%,0%,10%,10%,11%,5%
CCc1nc(-c2cccc(C)c2)c(-c2ccnc(NC(=O)c3ccccc3)c2)s1,15%,0%,0%,4%,32%,28%,45%,12%,15%,14%,4%,36%,37%,100%,46%,2%,34%,0%,40%,4%
FC(F)(F)c1ccc(-c2nn3ncccc3c2-c2ccnc(Nc3cccc(C(F)(F)F)c3)n2)cc1 [GW828205],0%,34%,19%,0%,81%,0%,78%,0%,0%,2%,1%,68%,55%,0%,13%,27%,35%,0%,3%,0%
Cl.c1ccc(Cn2ncc3cc(Nc4ncnc5ccccc45)ccc32)cc1 [GW273749],0%,28%,0%,0%,4%,0%,0%,7%,17%,0%,0%,0%,10%,31%,100%,68%,96.2%,0%,0%,57%
O=C(Nc1ccccc1)Nc1ccc(Oc2ccc3nccn3n2)cc1,0%,31%,25%,0%,0%,0%,0%,3%,23%,13%,0%,7%,7%,0%,24%,0%,0%,0%,0%,0%
CC(=O)Nc1n[nH]c2ncc(-c3ccccc3)cc12 [SB-548492],0%,17%,0%,2%,8%,15%,29%,0%,32%,15%,0%,16%,14%,36%,0%,0%,29%,12%,11%,1%
CSc1ccc(NC2=C(c3ccccc3Cl)C(=O)NC2=O)cc1 [SB-342411],0%,2%,27%,16%,7%,0%,0%,6%,14%,9%,15%,0%,3%,18%,0%,0%,0%,5%,0%,0%
N#Cc1ccc(Oc2ccc(Nc3ncnc4cc[nH]c34)cc2Cl)cc1,5%,1%,0%,0%,23%,0%,23%,2%,1%,5%,8%,21%,24%,33%,79%,9%,76%,0%,6%,0%
OCCOCCn1ccc2ncnc(Nc3ccc(Oc4cccc(Cl)c4)c(Cl)c3)c21,0%,0%,1%,0%,0%,0%,0%,0%,0%,2%,0%,6%,0%,2%,100%,0%,96%,0%,0%,0%
CC(C)(C)c1ccc(-n2cnc3c(N)ncnc32)cc1 [SKF-97263],0%,14%,23%,0%,27%,0%,28%,8%,16%,3%,17%,31%,15%,9%,29%,0%,0%,7%,0%,0%
FC(F)(F)c1ccc(-c2cc(-c3c[nH]nc3-c3ccccn3)ccn2)cc1 [GW599550],100%,2%,0%,13%,0%,0%,0%,5%,9%,30%,0%,0%,8%,37%,38%,16%,0%,15%,0%,0%
NC(=O)c1sc(-n2cnc3ccccc32)cc1OCc1ccccc1F [GSK1024306],0%,2%,0%,5%,0%,0%,0%,0%,19%,0%,0%,1%,0%,8%,47%,18%,25%,0%,0%,0%
Clc1cc(Nc2ncnc3cc[nH]c23)ccc1OCc1ccccn1,3%,11%,12%,0%,24%,14%,27%,1%,0%,1%,15%,21%,25%,35%,100%,24%,73%,0%,18%,0%
CNc1nccc(-c2c(-c3ccc(F)cc3)ncn2C2CCN(C)CC2)n1 [SB-222903],0%,0%,0%,2%,1%,0%,0%,0%,0%,9%,0%,2%,0%,0%,0%,0%,2%,1%,0%,0%
Clc1cccc(-c2nc(Nc3ccncc3)c3ccccc3n2)c1 [GW873004],0%,100%,38%,0%,5%,0%,0%,15%,18%,19%,2%,0%,45%,0%,38%,46%,0%,1%,12%,0%
CC(C)(C)OC(=O)NC1CCCN(c2cc(-c3ccc4c(N)n[nH]c4c3)nc(N)n2)C1 (stereo not drawn) [GSK2286096],4%,8%,11%,0%,14%,0%,9%,0%,6%,10%,90.5%,14%,9%,0%,0%,0%,33%,0%,0%,0%

SMILES,%Inh (EIF2AK1),%Inh (EPHA1),%Inh (EPHA2),%Inh (EPHA3),%Inh (EPHA4),%Inh (EPHA5),%Inh (EPHA6),%Inh (EPHA7),%Inh (EPHA8),%Inh (EPHB1),%Inh (EPHB2),%Inh (EPHB3),%Inh (EPHB4),%Inh (EPHB6),%Inh (ERBB2),%Inh (ERBB3),%Inh (ERBB4),%Inh (ERK1),%Inh (ERK2),%Inh (ERK3)
Fc1ccc(Nc2nccc(-c3c(-c4ccc(Cl)cc4)nn4ncccc34)n2)cc1F [GW829058],0%,13%,3%,27%,12%,24%,15%,8%,9%,20%,17%,15%,14%,23%,21%,36%,0%,6%,28%,0%
Nc1nc(-c2cccnc2)c(-c2ccnc3ccccc23)s1 [GW684083],0%,0%,21%,12%,4%,0%,8%,0%,9%,6%,0%,17%,11%,28%,51%,20%,8%,11%,4%,0%
CCC(CC)(CC)n1cnc2c(N)ncnc21 [SKF-97620],30%,0%,100%,11%,15%,0%,16%,22%,23%,9%,0%,18%,0%,9%,20%,46%,32%,0%,0%,0%
CNc1nccc(-c2c(-c3ccc(F)cc3)ncn2CCCN2CCOCC2)n1 [SB-222516],12%,14%,0%,0%,0%,0%,0%,21%,25%,17%,0%,0%,8%,0%,0%,30%,8%,7%,1%,0%
Cl.c1ccc(Cn2ccc3cc(Nc4ncnc5ccccc45)ccc32)cc1 [GW275568],5%,7%,1%,40%,0%,0%,0%,10%,20%,4%,6%,4%,18%,33%,100%,29%,88%,0%,0%,4%
Nc1nc(-c2ccccn2)c(-c2ccnc3ccccc23)s1 [GW548057],0%,6%,0%,15%,0%,0%,6%,13%,20%,5%,14%,14%,0%,27%,53%,31%,11%,0%,0%,10%
Cc1cc(N2CCC(NS(=O)(=O)c3ccc(F)cc3)CC2)nc(Nc2cccc(C#N)c2)n1.O=C(O)C(F)(F)F [GSK1653537],0%,1%,0%,0%,7%,0%,5%,6%,19%,15%,0%,1%,13%,8%,13%,0%,0%,0%,0%,7%
Cc1ccc(C)c(NC(=O)NCCNc2ccnc(Nc3ccc(F)cc3)n2)c1 [GSK1379878],0%,6%,11%,0%,0%,0%,0%,0%,3%,0%,0%,0%,0%,11%,0%,3%,38%,0%,0%,0%
CN1CCC(n2cnc(-c3ccc(F)cc3)c2-c2ccnc(NC3CCNCC3)n2)CC1 [SB-229482],0%,0%,5%,18%,7%,5%,5%,0%,0%,0%,11%,4%,0%,8%,32%,18%,4%,0%,14%,30%
Cl.Cl.c1ccc(-c2cc3ccncc3cc2OC2CCNCC2)cc1 [GSK1122999],13%,11%,13%,0%,9%,0%,12%,5%,13%,25%,47%,17%,5%,11%,10%,0%,0%,0%,4%,24%
COC(=O)c1cccc(NC(=O)NCCNc2ccnc(Nc3ccc(F)cc3)n2)c1 [GSK1379883],0%,5%,32%,0%,7%,0%,20%,3%,9%,4%,0%,21%,6%,4%,14%,15%,28%,0%,11%,0%
COc1ccc(NC(=O)Nc2ccc(C)c(-c3ccc(C(=O)Nc4ccncc4)cc3)c2)cc1 [GSK1398475],0%,6%,8%,13%,1%,0%,11%,4%,14%,13%,12%,13%,13%,20%,0%,0%,19%,2%,0%,9%
Nc1nc(-c2ccc3c(N)n[nH]c3c2)cc(N2CCCCC2)n1 [GSK2228768],0%,0%,0%,0%,3%,0%,0%,0%,0%,9%,0%,0%,8%,0%,2%,0%,0%,0%,0%,6%
c1ccc(-c2ccc3c(-c4ccnc(Nc5ccc6c(c5)OCCO6)n4)cnn3n2)cc1 [GW818941],0%,7%,18%,0%,21%,0%,12%,14%,17%,18%,3%,13%,10%,0%,21%,15%,0%,11%,6%,0%
C[C@@H]1CCN(C(=O)CO)C[C@@H]1N(C)c1ncnc2[nH]ccc12,5%,8%,0%,0%,0%,2%,0%,0%,0%,9%,0%,0%,0%,17%,19%,0%,11%,0%,0%,14%
O=C(CCO)NCCn1ccc2ncnc(Nc3ccc(Oc4cccc(C(F)(F)F)c4)c(Cl)c3)c21,0%,0%,0%,0%,0%,0%,0%,0%,0%,0%,0%,2%,3%,8%,100%,0%,95.9%,0%,9%,0%
Fc1cccc(COc2ccc(Nc3ncnc4nn5ccccc5c34)cc2Cl)c1 [GW689066],0%,11%,12%,0%,0%,0%,9%,0%,0%,4%,0%,16%,0%,1%,98.2%,27%,95.2%,0%,0%,0%
Cc1cccc(-c2nc(Nc3ccc4[nH]nnc4c3)c3ccccc3n2)n1 [GW867587],0%,0%,0%,0%,0%,0%,0%,0%,0%,6%,0%,0%,0%,0%,0%,0%,11%,0%,0%,0%
Clc1ccc(-c2cc(-c3c[nH]nc3-c3ccccn3)ccn2)cc1 [GW681251],0%,0%,8%,0%,2%,0%,10%,0%,0%,7%,31%,15%,1%,0%,17%,0%,0%,0%,0%,8%
O=c1cc(N2CCOCC2)nc2n(Cc3cccc(Cl)c3)ccn12 [GSK2296823],7%,17%,14%,82%,20%,0%,19%,7%,17%,8%,0%,15%,9%,56%,0%,0%,100%,0%,0%,0%
Cl.O=S(=O)(c1cccc(F)c1)c1ccc(Nc2ncnc3cc(Br)sc23)cc1Cl [GSK306886],0%,9%,9%,14%,19%,0%,16%,2%,2%,10%,42%,19%,17%,0%,98.7%,0%,43%,0%,0%,10%
